{"source": "ChEMBL document CHEMBL3988442", "about": "“University of Dundee, Small-Polar-MMV Screening Library” (2021)", "data": [{"target": "AMP-activated protein kinase, AMPK (Homo sapiens) (UniProt P54646+O43741+P54619+Q9UGJ0+Q9Y478+Q13131+Q9UGI9)", "experiment": "AMP-dependent Kinase enzyme assay. An in vitro enzyme assay that detects ADP turnover that is directly proportional to AMPK activity. This uses naive AMPK that is activated during the assay with MK-8722", "format": "functional", "set-up": "scale not given: direction of the effect not stated beside the values", "conditions": "30 µM", "units": {"Percent Effect": "%"}, "values": [{"smiles": "CC(=O)N1CCC(c2ncc(C(=O)Nc3ccc(F)cc3)c(C)n2)CC1", "Percent Effect": -4.39}, {"smiles": "O=C(CCOc1ccccc1F)N1CCC(O)CC1", "Percent Effect": 3.95}, {"smiles": "CC(C)(C)CN(CCC#N)C(=O)c1cccc(CN2CCCC2)c1", "Percent Effect": 7.06}, {"smiles": "Cc1ccc(CCc2nc(C3CCOC3)no2)o1", "note": "(stereo not given)", "Percent Effect": 10.1}, {"smiles": "CC(C)(C)c1cn2c(n1)C(CNCc1cnn3ccccc13)CCC2", "note": "(stereo not given)", "Percent Effect": -1.22}, {"smiles": "Cn1cc(CN2CCOC(c3cccc(-c4cncnc4)n3)C2)cn1", "note": "(stereo not given)", "Percent Effect": 11.3}, {"smiles": "COCC(C)NC(=O)c1sccc1-n1cnnn1", "note": "(stereo not given)", "Percent Effect": 15.6}, {"smiles": "O=C(c1cccnc1)N1CCOC(Cc2ccccc2Cl)C1", "note": "(stereo not given)", "Percent Effect": 11}, {"smiles": "CC(NC(=O)N1CCC1)c1ccc(S(C)(=O)=O)cc1", "note": "(stereo not given)", "Percent Effect": 4.53}, {"smiles": "O=C(c1ccccc1F)N1CCCC1Cn1c(=O)oc2ccccc21", "note": "(stereo not given)", "Percent Effect": 10.9}, {"smiles": "OC(CNCc1nnc2ccccn12)c1ccc2c(c1)OCCCO2", "note": "(stereo not given)", "Percent Effect": 9.77}, {"smiles": "CC(C)c1nccc(CN(C)Cc2cccc(-n3cccn3)c2)n1", "Percent Effect": -3.37}, {"smiles": "Cc1nn(C)c(C)c1C1COCCN1C(=O)CC(C)(C)C", "note": "(stereo not given)", "Percent Effect": -3.31}, {"smiles": "CN1C[C@@H]2CC[C@H](C1)N(Cc1ccccc1OCCN1CCOCC1)C2", "Percent Effect": -106}, {"smiles": "O=C(CCCn1ccnc1)NC1CCCN(c2ccccc2Cl)C1", "note": "(stereo not given)", "Percent Effect": 6.12}, {"smiles": "COc1ccc(C2CN(c3cc(C)ncn3)CCN2C(C)=O)cc1", "note": "(stereo not given)", "Percent Effect": 21.4}, {"smiles": "CS(=O)(=O)c1ccc(CN2C[C@H]3CC[C@@H]2CN(c2ncccn2)C3)cc1", "Percent Effect": 9.64}, {"smiles": "CCC(NC(=O)c1cnc(N(C)C)nc1C)c1ccc(S(C)(=O)=O)cc1", "note": "(stereo not given)", "Percent Effect": -4.95}, {"smiles": "CN1CCC(Cc2cnc(CNC(=O)Cc3cccc(F)c3)cn2)CC1", "Percent Effect": 3.91}, {"smiles": "COc1cccc(CCC(=O)Nc2c(C)nn(C)c2C)c1OC", "Percent Effect": 15.8}]}]}
